“And” between values parts separate entries of the source, which are not always exact repeats. Identical values can stand only once. This is part of a sample that, as a whole, favours compounds with a hit. Of some 83,000 tested, about 20% had one in any assay.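 In brief: 96-well plates, 48 h treatment, single concentration, percent growth endpoint.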 Where a structure was tested more than once in an assay, its records may differ in their call. The source made the active and inactive calls. The calls were made as follows: active = growth percent below 10; inactive = the rest.
Legend:
Assay in all cases: NCI-60 one-dose screen, 48 h (100 = growth as untreated, 0 = no growth, -100 = all killed)
Details in all cases: 10 µM unless noted
[1] = test system: NCI-H23 lung
[2] = test system: NCI-H226 lung
[3] = test system: NCI-H322M lung
[4] = test system: HOP-62 NSCLC
[5] = test system: NCI-H460 lung
[6] = test system: HOP-92 NSCLC
[7] = test system: NCI-H522 lung
[8] = test system: A549/ATCC NSCLC
[9] = test system: 786-0 renal
[10] = test system: COLO 205 colon
[11] = test system: DU-145 prostate
[12] = test system: K-562 leukemia
[13] = test system: MALME-3M melanoma
[14] = test system: MDA-MB-231 breast
[15] = test system: RXF 393 renal
[16] = test system: SF-268 CNS
[17] = test system: SF-295 CNS
[18] = test system: SF-539 CNS
[19] = test system: UACC-257 melanoma
[20] = test system: M14 melanoma

## CCOc1ccc2c(S(=O)(=O)O)cccc2c1[N+](=O)[O-]
[1]
  growth: 94.5% (inactive) and 102% (inactive)
[2]
  growth: 97.1% (inactive) and 94% (inactive)
[3]
  growth: 102% (inactive) and 104% (inactive)
[4]
  growth: 102% (inactive) and 105% (inactive)
[5]
  growth: 99.1% (inactive) and 105% (inactive)
[6]
  growth: 104% (inactive) and 78.3% (inactive)
[7]
  growth: 99.7% (inactive) and 122% (inactive)
[8]
  growth: 97.2% (inactive) and 101% (inactive)
[9]
  growth: 113% (inactive) and 111% (inactive)
[10]
  growth: 107% (inactive) and 103% (inactive)
[11]
  growth: 104% (inactive) and 116% (inactive)
[12]
  growth: 101% (inactive) and 88.4% (inactive)
[13]
  growth: 106% (inactive) and 101% (inactive)
[14]
  growth: 106% (inactive) and 110% (inactive)
[15]
  growth: 114% (inactive) and 100% (inactive)
[16]
  growth: 99.1% (inactive) and 96.2% (inactive)
[17]
  growth: 104% (inactive) and 107% (inactive)
[18]
  growth: 102% (inactive) and 107% (inactive)
[19]
  growth: 114% (inactive) and 100% (inactive)
[20]
  growth: 108% (inactive) and 99.6% (inactive)

## OC(COc1cccc2ccccc12)CN1CCN(c2ccc(Cl)cc2)CC1 (stereo not given)
[1]
  growth: 84.6% (inactive) and 86.5% (inactive)
[2]
  growth: 92.4% (inactive) and 111% (inactive)
[3]
  growth: 90% (inactive) and 102% (inactive)
[4]
  growth: 96.5% (inactive) and 77.3% (inactive)
[5]
  growth: 49% (inactive) and 95% (inactive)
[6]
  growth: 75.1% (inactive) and 77% (inactive)
[7]
  growth: 109% (inactive) and 85.7% (inactive)
[8]
  growth: 71.9% (inactive) and 88.3% (inactive)
[9]
  growth: 80.9% (inactive) and 89.7% (inactive)
[10]
  growth: 121% (inactive)
[11]
  growth: 93.1% (inactive) and 122% (inactive)
[12]
  growth: 66.3% (inactive) and 85% (inactive)
[13]
  growth: 109% (inactive) and 106% (inactive)
[14]
  growth: 83.6% (inactive) and 112% (inactive)
[15]
  growth: -3.89% (active) and 94.8% (inactive)
[16]
  growth: 91.1% (inactive) and 103% (inactive)
[17]
  growth: 70.2% (inactive) and 83.2% (inactive)
[18]
  growth: 91.3% (inactive) and 102% (inactive)
[19]
  growth: 114% (inactive) and 95.9% (inactive)
[20]
  growth: 90.9% (inactive) and 100% (inactive)

## O=S1(=O)CC(Br)C(Br)C1 (stereo not given)
[1]
  growth: 61.3% (inactive) and 97.8% (inactive)
[2]
  growth: 40.7% (inactive) and 113% (inactive)
[3]
  growth: 104% (inactive) and 108% (inactive)
[4]
  growth: 104% (inactive) and 116% (inactive)
[5]
  growth: 107% (inactive) and 97.5% (inactive)
[6]
  growth: 5.91% (active) and 37.5% (inactive)
[7]
  growth: -48.2% (active)
[8]
  growth: 95.4% (inactive) and 95% (inactive)
[9]
  growth: 101% (inactive) and 82.1% (inactive)
[10]
  growth: 41.1% (inactive) and 58.3% (inactive)
[11]
  growth: 72.3% (inactive) and 129% (inactive)
[12]
  growth: 47% (inactive) and 69.7% (inactive)
[13]
  growth: 19.9% (inactive) and 53.1% (inactive)
[14]
  growth: 88% (inactive) and 103% (inactive)
[15]
  growth: 40.1% (inactive) and 67.5% (inactive)
[16]
  growth: 109% (inactive) and 129% (inactive)
[17]
  growth: 111% (inactive) and 99.8% (inactive)
[18]
  growth: 97.6% (inactive) and 99.1% (inactive)
[19]
  growth: 71.5% (inactive) and 64.7% (inactive)
[20]
  growth: 73.2% (inactive) and 87.5% (inactive)

## c1ccc2cc(C[n+]3ccn(Cc4ccc5ccccc5n4)c3)ccc2c1
[1]
  growth: -4.2% (active) and 29.2% (inactive)
[2]
  growth: 19.6% (inactive) and 46.4% (inactive)
[3]
  growth: 34.8% (inactive) and 75% (inactive)
[4]
  growth: 1.85% (active) and 44.3% (inactive)
[5]
  growth: 11.1% (inactive) and 35.8% (inactive)
[6]
  growth: -20.1% (active) and -5.22% (active)
[7]
  growth: -27.4% (active) and 6.58% (active)
[8]
  growth: 37.3% (inactive) and 59.3% (inactive)
[9]
  growth: 30.9% (inactive) and 76.1% (inactive)
[10]
  growth: -38.3% (active) and -35.3% (active)
[11]
  growth: 21.9% (inactive) and 64.5% (inactive)
[12]
  growth: 14.5% (inactive) and 21.2% (inactive)
[13]
  growth: -27.2% (active) and 22.9% (inactive)
[14]
  growth: -2.02% (active) and 23.4% (inactive)
[15]
  growth: 23.5% (inactive) and 45.4% (inactive)
[16]
  growth: 11.9% (inactive) and 41.2% (inactive)
[17]
  growth: 19.7% (inactive) and 60% (inactive)
[18]
  growth: 13.8% (inactive) and 29.3% (inactive)
[19]
  growth: -25.3% (active) and -8.7% (active)
[20]
  growth: 9.07% (active) and 35.4% (inactive)

## O=C(O)C1(C(=O)O)CCC1.[NH2-].[NH2-].[Pt+2]
[1]
  growth: 104% (inactive) and 87.6% (inactive)
[2]
  growth: 99% (inactive) and 98.5% (inactive)
[3]
  growth: 99.9% (inactive) and 110% (inactive)
[4]
  growth: 98.2% (inactive) and 105% (inactive)
[5]
  growth: 116% (inactive) and 92.4% (inactive)
[6]
  growth: 70.1% (inactive)
[7]
  growth: 98.3% (inactive) and 76.1% (inactive)
[8]
  growth: 99.3% (inactive) and 97.5% (inactive)
[9]
  growth: 101% (inactive) and 98.7% (inactive)
[10]
  growth: 106% (inactive) and 115% (inactive)
[11]
  growth: 127% (inactive) and 104% (inactive)
[12]
  growth: 65.9% (inactive)
[13]
  growth: 86.4% (inactive) and 94.2% (inactive)
[14]
  growth: 94.4% (inactive) and 8.97% (active)
[15]
  growth: 93.9% (inactive)
[16]
  growth: 118% (inactive) and 96.4% (inactive)
[17]
  growth: 103% (inactive) and 96.9% (inactive)
[18]
  growth: 100% (inactive) and 89% (inactive)
[19]
  growth: 102% (inactive) and 95.7% (inactive)
[20]
  growth: 99.2% (inactive) and 104% (inactive)

## COc1ccc(-c2ncnc3c2ncn3C/C=C/CCl)cc1
[1]
  growth: 63.6% (inactive) and 80.5% (inactive)
[2]
  growth: 89.4% (inactive) and 81.5% (inactive)
[3]
  growth: 100% (inactive) and 105% (inactive)
[4]
  growth: 98.7% (inactive) and 95.9% (inactive)
[5]
  growth: 67.5% (inactive) and 97.1% (inactive)
[6]
  growth: 37.9% (inactive) and 62.9% (inactive)
[7]
  growth: 48.5% (inactive) and 55.5% (inactive)
[8]
  growth: 81.2% (inactive) and 75% (inactive)
[9]
  growth: 70.2% (inactive) and 80% (inactive)
[10]
  growth: 87.5% (inactive) and 94.1% (inactive)
[11]
  growth: 81.8% (inactive) and 112% (inactive)
[12]
  growth: 67.2% (inactive) and 77.5% (inactive)
[13]
  growth: 61.8% (inactive) and 49.7% (inactive)
[14]
  growth: 88.8% (inactive) and 89.2% (inactive)
[15]
  growth: 7.94% (active) and 42.6% (inactive)
[16]
  growth: 87.7% (inactive) and 86.8% (inactive)
[17]
  growth: 109% (inactive) and 92.6% (inactive)
[18]
  growth: 75.9% (inactive) and 98.9% (inactive)
[19]
  growth: 80.5% (inactive) and 77.7% (inactive)
[20]
  growth: 70.9% (inactive) and 87% (inactive)

## N#C/C(=C1C=C/C(=N/O)C(Br)=C/1)c1ccccc1
[1]
  growth: 78.3% (inactive)
[2]
  growth: 32% (inactive)
[3]
  growth: 42.4% (inactive)
[4]
  growth: 16.3% (inactive)
[5]
  growth: 8.25% (active)
[6]
  growth: -6.62% (active)
[7]
  growth: -43.3% (active)
[8]
  growth: 27.6% (inactive)
[9]
  growth: 20% (inactive)
[10]
  growth: 83.2% (inactive)
[11]
  growth: -13.1% (active)
[12]
  growth: 9.55% (active)
[13]
  growth: 67.4% (inactive)
[14]
  growth: 28.1% (inactive)
[15]
  growth: 17% (inactive)
[16]
  growth: 18.8% (inactive)
[17]
  growth: -8.83% (active)
[18]
  growth: -26% (active)
[19]
  growth: 44.1% (inactive)
[20]
  growth: 31.9% (inactive)

Source: PubChem BioAssay (NCI)
